# Read-outs that look alike come from different tables or passages of the source.
# Experiments:
# GRK3 = tested on: T1, GRK3; conditions: concentration: 1 μM, replicates: in singlicate; n = 1
# T1 construct: gene ADRBK2
# GRK4 = conditions: concentration: 1 μM, replicates: in singlicate; n = 1
# GRK7 = conditions: concentration: 1 μM, replicates: in singlicate; n = 1
# GSK3A = conditions: concentration: 1 μM, replicates: in singlicate; n = 1
# GSK3B = conditions: n = 1
# HASPIN = tested on: T2, HASPIN; conditions: concentration: 1 μM, replicates: in singlicate; n = 1
# T2 construct: gene GSG2
# HCK = conditions: concentration: 1 μM, replicates: in singlicate; n = 1
# HIPK1 = conditions: concentration: 1 μM, replicates: in singlicate; n = 1
# HIPK2 = conditions: concentration: 1 μM, replicates: in singlicate; n = 1
# HIPK3 = conditions: concentration: 1 μM, replicates: in singlicate; n = 1
# HIPK4 = conditions: concentration: 1 μM, replicates: in singlicate; n = 1
# HPK1 = conditions: concentration: 1 μM, replicates: in singlicate; n = 1
# HUNK = conditions: concentration: 1 μM, replicates: in singlicate; n = 1
# ICK = conditions: concentration: 1 μM, replicates: in singlicate; n = 1
# IGF1R = conditions: concentration: 1 μM, replicates: in singlicate; n = 1
# IKK-alpha = tested on: T3, IKK-alpha; conditions: concentration: 1 μM, replicates: in singlicate; n = 1
# T3 construct: gene CHUK
# IKK-beta = tested on: T4, IKK-beta; conditions: concentration: 1 μM, replicates: in singlicate; n = 1
# T4 construct: gene IKBKB
# IKK-epsilon = tested on: T5, IKK-epsilon; conditions: concentration: 1 μM, replicates: in singlicate; n = 1
# T5 construct: gene IKBKE
# INSRR = conditions: concentration: 1 μM, replicates: in singlicate; n = 1
# INSR = conditions: concentration: 1 μM, replicates: in singlicate; n = 1
# [1] = concentration: 1 μM, replicates: in singlicate
# 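Also: KINOMEscan kinase panel screen.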
smiles,measurement,setting,value
CC(=O)c1c(C)c2cnc(Nc3ccc(N4CCNCC4)cn3)nc2n(C2CCCC2)c1=O,%Inh,GRK3,9%
same,%Inh,GRK4,7%
same,%Inh,GRK7,8%
same,%Inh,GSK3A,0%
same,%Inh,GSK3B; [1],0%
same,%Inh,HASPIN,0%
same,%Inh,HCK,0%
same,%Inh,HIPK1,20%
same,%Inh,HIPK2,0%
same,%Inh,HIPK3,0%
same,%Inh,HIPK4,8%
same,%Inh,HPK1,0%
same,%Inh,HUNK,0%
same,%Inh,ICK,0%
same,%Inh,IGF1R,0%
same,%Inh,IKK-alpha,0%
same,%Inh,IKK-beta,0%
same,%Inh,IKK-epsilon,15%
same,%Inh,INSRR,0%
same,%Inh,INSR,0%
CCCCc1nn2ncccc2c1-c1ccnc(NC2CC2)n1 [GW684374],%Inh,GRK3,17%
same,%Inh,GRK4,0%
same,%Inh,GRK7,0%
same,%Inh,GSK3A,4%
same,%Inh,GSK3B; [1],1%
same,%Inh,HASPIN,0%
same,%Inh,HCK,0%
same,%Inh,HIPK1,0%
same,%Inh,HIPK2,0%
same,%Inh,HIPK3,8%
same,%Inh,HIPK4,0%
same,%Inh,HPK1,3%
same,%Inh,HUNK,2%
same,%Inh,ICK,7%
same,%Inh,IGF1R,0%
same,%Inh,IKK-alpha,0%
same,%Inh,IKK-beta,3%
same,%Inh,IKK-epsilon,0%
same,%Inh,INSRR,0%
same,%Inh,INSR,0%
CS(=O)(=O)Cc1ccc(Nc2nccc(-c3c(-c4cccc(NC(=O)C5CCCCC5)c4)nn4ncccc34)n2)cc1 [GSK350559],%Inh,GRK3,0%
same,%Inh,GRK4,0%
same,%Inh,GRK7,5%
same,%Inh,GSK3A,0%
same,%Inh,GSK3B; [1],20%
same,%Inh,HASPIN,17%
same,%Inh,HCK,1%
same,%Inh,HIPK1,5%
same,%Inh,HIPK2,14%
same,%Inh,HIPK3,23%
same,%Inh,HIPK4,0%
same,%Inh,HPK1,14%
same,%Inh,HUNK,7%
same,%Inh,ICK,14%
same,%Inh,IGF1R,68%
same,%Inh,IKK-alpha,0%
same,%Inh,IKK-beta,12%
same,%Inh,IKK-epsilon,32%
same,%Inh,INSRR,20%
same,%Inh,INSR,42%
Fc1ccc(-c2nn3cccc(F)c3c2-c2ccncc2)cc1 [GW475620],%Inh,GRK3,0%
same,%Inh,GRK4,26%
same,%Inh,GRK7,0%
same,%Inh,GSK3A,0%
same,%Inh,GSK3B; [1],11%
same,%Inh,HASPIN,5%
same,%Inh,HCK,15%
same,%Inh,HIPK1,0%
same,%Inh,HIPK2,0%
same,%Inh,HIPK3,4%
same,%Inh,HIPK4,22%
same,%Inh,HPK1,0%
same,%Inh,HUNK,0%
same,%Inh,ICK,0%
same,%Inh,IGF1R,47%
same,%Inh,IKK-alpha,0%
same,%Inh,IKK-beta,0%
same,%Inh,IKK-epsilon,14%
same,%Inh,INSRR,0%
same,%Inh,INSR,13%
Nc1cccc(-c2ccc3c(N)n[nH]c3c2)n1 [GSK2192730],%Inh,GRK3,0%
same,%Inh,GRK4,13%
same,%Inh,GRK7,19%
same,%Inh,GSK3A,19%
same,%Inh,GSK3B; [1],26%
same,%Inh,HASPIN,39%
same,%Inh,HCK,0%
same,%Inh,HIPK1,23%
same,%Inh,HIPK2,0%
same,%Inh,HIPK3,25%
same,%Inh,HIPK4,0%
same,%Inh,HPK1,35%
same,%Inh,HUNK,0%
same,%Inh,ICK,9%
same,%Inh,IGF1R,0%
same,%Inh,IKK-alpha,0%
same,%Inh,IKK-beta,18%
same,%Inh,IKK-epsilon,0%
same,%Inh,INSRR,0%
same,%Inh,INSR,3%
Cl.Cl.Cl.N#Cc1ccc(CCNc2nccc(-c3cccc(CN4CCNCC4)c3)n2)cc1 [GSK2137462],%Inh,GRK3,0%
same,%Inh,GRK4,0%
same,%Inh,GRK7,5%
same,%Inh,GSK3A,31%
same,%Inh,GSK3B; [1],7%
same,%Inh,HASPIN,42%
same,%Inh,HCK,0%
same,%Inh,HIPK1,1%
same,%Inh,HIPK2,0%
same,%Inh,HIPK3,21%
same,%Inh,HIPK4,26%
same,%Inh,HPK1,48%
same,%Inh,HUNK,0%
same,%Inh,ICK,5%
same,%Inh,IGF1R,11%
same,%Inh,IKK-alpha,0%
same,%Inh,IKK-beta,0%
same,%Inh,IKK-epsilon,20%
same,%Inh,INSRR,0%
same,%Inh,INSR,87%
COc1cccc(CNC(=O)NC2CCN(c3ccnc(Nc4ccc(F)cc4)n3)C2)c1 (stereo not shown) [GSK1379723],%Inh,GRK3,37%
same,%Inh,GRK4,6%
same,%Inh,GRK7,5%
same,%Inh,GSK3A,11%
same,%Inh,GSK3B; [1],13%
same,%Inh,HASPIN,0%
same,%Inh,HCK,0%
same,%Inh,HIPK1,0%
same,%Inh,HIPK2,0%
same,%Inh,HIPK3,36%
same,%Inh,HIPK4,0%
same,%Inh,HPK1,40%
same,%Inh,HUNK,0%
same,%Inh,ICK,21%
same,%Inh,IGF1R,4%
same,%Inh,IKK-alpha,44%
same,%Inh,IKK-beta,14%
same,%Inh,IKK-epsilon,0%
same,%Inh,INSRR,18%
same,%Inh,INSR,0%
COc1ccc(CSc2nnc(-c3ccc4c(c3)CCO4)o2)cc1,%Inh,GRK3,3%
same,%Inh,GRK4,1%
same,%Inh,GRK7,0%
same,%Inh,GSK3A,75%
same,%Inh,GSK3B; 1 µM,0%
same,%Inh,HASPIN,42%
same,%Inh,HCK,0%
same,%Inh,HIPK1,9%
same,%Inh,HIPK2,0%
same,%Inh,HIPK3,0%
same,%Inh,HIPK4,0%
same,%Inh,HPK1,0%
same,%Inh,HUNK,0%
same,%Inh,ICK,0%
same,%Inh,IGF1R,0%
same,%Inh,IKK-alpha,0%
same,%Inh,IKK-beta,0%
same,%Inh,IKK-epsilon,0%
same,%Inh,INSRR,0%
same,%Inh,INSR,0%

# Source: paper PMC5540273 (PLoS ONE, 2017)
